From PubChem BioAssay
HCMV inh: inhibitors of human cytomegalovirus | HFF cells, HCMV-luciferase reporter, 72 h; stronger effect = lower value | activity change, negative = inhibition, % at 57.5 µM | 410,000 tested, 4.5% active | AID 1259415; in the data active = activity change below about -60%; inconclusive = no clear call, values can overlap the other calls; inactive = above about -39%
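Cell-based, HFFs, 1000 cells/well, 16 h 37C; cpds in DMSO + HCMV-luc, MOI 1 PFU/cell; 72 h 37C; OneGlo luminescence after 5 min RT; norm. to buffer vs Salinomycin 10uM.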
Marburg entry inh: blocks Marburg virus binding to or entry into cells; Marburg virus pseudotyped entry inhibition, cell reporter; Potency, µM (titrated, usually from 37.8 µM), hits mostly inhibitors; 300,000 tested, 1.8% active; calls by dose curve; tested in HEK293 cells
FMDV inh: blocks foot and mouth disease virus. Potency, µM (series often up to 57.9 µM), most hits filed as inhibitors. FMDV antiviral cell-based qHTS. 410,000 tested, 1.2% active; calls by dose curve; tested in HEK293T cells; also: read-out not given here; nearly all actives have a fitted effect of over 45% in size
HCV inhibitor: blocks hepatitis C virus | Huh7.5.1 HCVcc-Cre infection, luciferase reporter, 44 h | Potency, µM (series often up to 41.8 µM), actives largely listed as inhibitors | 340,000 tested, 3.4% active | AID 651820; active = well fitted inhibition curve with a large enough effect; inconclusive = small, poorly fitted or top-dose-only effect, or another doubt; inactive = no such curve, though single readings can be large or run the other way
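Luciferase read-out (15 sec integration) after a 15 min room-temperature substrate step quantifies HCVcc-Cre infection. Cells, 1,000 per well, had compound added 4 h post-plating, then virus at ~0.5 moi, and were cultured 44 h.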
LASV entry inh: Lassa virus entry inhibition; 300,000 tested, 1.2% active; Potency, µM (top dose mostly 37.9 µM), usual class: inhibitors; Lassa virus pseudotype entry inhibition, cell reporter; calls by dose curve; tested in HEK293 cells; also: nearly all actives have a fitted effect of over 50% in size
Each line names hits and unclear results; the compound was inactive in the other large screens. The list is not random: actives were taken first. Their share in the collection is about 7.9%.

Cn1ccc2cc(-c3ccc4ncnc(NCc5cccs5)c4c3)ccc21	HCMV inh -71.9, FMDV inh inconclusive (no result: Marburg entry inh, HCV inhibitor, LASV entry inh)
O=C(CSc1nc2ccsc2c(=O)n1Cc1ccccc1)NCc1ccco1	HCV inhibitor 8.9µM
C[CH2][Hg][S]c1ccccc1C(=O)O	HCMV inh -95, FMDV inh 28µM (no result: Marburg entry inh, LASV entry inh)
O=C(CCl)Nc1ccc(N=Nc2ccccc2)cc1	Marburg entry inh inconclusive, LASV entry inh inconclusive
CNCC[C@H](Oc1ccccc1OC)c1ccccc1	Marburg entry inh 18µM (no result: HCMV inh, HCV inhibitor, LASV entry inh)
COC(=O)c1ccccc1NC(=O)c1nc(S(=O)(=O)Cc2cccc(C)c2)ncc1Cl	HCMV inh -60.1, FMDV inh inconclusive (no result: HCV inhibitor)
CC1=C(C(=O)OCC2CCCO2)C(c2ccc(C)o2)C2=C(CC(c3ccc(F)cc3)CC2=O)N1 (stereo not given)	Marburg entry inh 10µM, HCV inhibitor 8.9µM (no result: HCMV inh)
Cc1ccc(-c2nnc(Nc3cccc(O)c3)c3ccccc23)cc1S(=O)(=O)NCC1CCCO1 (stereo not given)	HCMV inh inconclusive (no result: HCV inhibitor)
Cc1cccc(C)c1NC(=O)CCCN1C(=O)C(c2ccccc2)Oc2cccnc21 (stereo not given)	HCMV inh inconclusive (no result: Marburg entry inh, LASV entry inh)
CCOCCCNC(=O)c1ccc2c(c1)ncn2-c1ccc(C)cc1C	LASV entry inh inconclusive
Cc1c(OCC(=O)NCC(O)c2ccccc2)ccc2c(-c3ccccc3)cc(=O)oc12 (stereo not given)	HCMV inh inconclusive, HCV inhibitor 32µM (no result: Marburg entry inh, LASV entry inh)
COc1ccc(C2SCC(=O)N2CCc2ccc(OC)c(OC)c2)cc1 (stereo not given)	HCMV inh -71, FMDV inh inconclusive, HCV inhibitor 11µM (no result: Marburg entry inh, LASV entry inh)
C[C@@H]1CNC(=O)c2c(C(=O)N(C)Cc3ccccc3)ncn21	none (no result: Marburg entry inh, FMDV inh, HCV inhibitor, LASV entry inh)
O=C(c1ccc2c(=O)n(C3CCCC3)c(=S)[nH]c2c1)N1CCCCCC1	HCMV inh inconclusive, FMDV inh inconclusive, HCV inhibitor inconclusive, LASV entry inh inconclusive
COc1cc(C(=O)Nc2cccc3cccnc23)cc(OC)c1OC	FMDV inh inconclusive, HCV inhibitor inconclusive, LASV entry inh inconclusive
COc1ccc(C(=O)N2CCN(Cc3ccc4c(c3)OCO4)CC2)cc1[N+](=O)[O-]	HCMV inh -83, Marburg entry inh inconclusive, HCV inhibitor inconclusive, LASV entry inh inconclusive
Cc1ccc(CN2CCC(c3nc4ccc(Cl)cc4[nH]3)CC2)cc1	Marburg entry inh 4.1µM, HCV inhibitor 11µM, LASV entry inh inconclusive (no result: FMDV inh)
O=c1[nH][nH]c2cc([N+](=O)[O-])ccc12	Marburg entry inh inconclusive, HCV inhibitor inconclusive
Cc1cccc(NC(=S)/N=C(\N)Nc2nc(C)c3ccccc3n2)c1	HCMV inh inconclusive, Marburg entry inh inconclusive, HCV inhibitor 3.98µM, LASV entry inh inconclusive
CCCCn1c2nc3ccccc3nc2c2c(=O)n(CC(C)C)cnc21	HCMV inh -62 (no result: Marburg entry inh, LASV entry inh)
Cc1nn(CC(O)CN2c3ccccc3Sc3ccccc32)c(C)c1Br (stereo not given)	Marburg entry inh 11.2µM, FMDV inh inconclusive, HCV inhibitor inconclusive, LASV entry inh inconclusive
COc1ccc(/C=C/c2c(-c3ccc(OC)cc3)sc3cc(OC)c(OC)cc23)cc1	HCV inhibitor 2.5µM (no result: Marburg entry inh, LASV entry inh)
CN(C)C(=O)CCC(=O)NCC1Cc2cccc(-c3ccccc3C(F)(F)F)c2O1 (stereo not given)	none (no result: HCMV inh, Marburg entry inh, HCV inhibitor, LASV entry inh)
COc1cc(NC(=O)c2ccc(Cl)cc2)c2ncccc2c1	HCV inhibitor inconclusive (no result: Marburg entry inh, LASV entry inh)
COC(=O)N[C@H](C(C(=O)OC)=C(C)NCc1ccccc1)c1ccco1	none (no result: HCMV inh, FMDV inh, HCV inhibitor, LASV entry inh)
COc1cc(SC)ccc1C(=O)Nc1nc2ccccc2[nH]1	HCMV inh -98.2, Marburg entry inh inconclusive, FMDV inh 0.0355µM, LASV entry inh inconclusive
COc1ccccc1NC(=O)c1nc(S(=O)(=O)Cc2ccccc2)ncc1Cl	HCMV inh -112.8, Marburg entry inh inconclusive, FMDV inh 28.2µM, HCV inhibitor inconclusive, LASV entry inh inconclusive
COC(=O)c1cc2c(cc1NC(=O)c1cnn(-c3ccccc3)c1-n1cccc1)OCO2	none (no result: HCV inhibitor)
O=C(Nc1ccc(N2CCN(C(=O)c3ccco3)CC2)c(Cl)c1)c1c(F)c(F)c(F)c(F)c1F	Marburg entry inh inconclusive, FMDV inh 28.2µM, HCV inhibitor inconclusive, LASV entry inh inconclusive
COc1cccc(NC(=O)Nc2ccncc2)c1	none
NC(=O)c1cc2ccc(O)cc2oc1=Nc1ccccc1	HCMV inh -82, LASV entry inh inconclusive
O=C(O)C1CCCCC1SC1=C([S+](=O)([O-])NC2CCCCC2)CCCC1 (stereo not given)	none (no result: HCMV inh, FMDV inh, HCV inhibitor, LASV entry inh)
COc1ccc(-c2oc3c4c2C(=O)OCCOC4CCC3)cc1 (stereo not given)	none (no result: Marburg entry inh, HCV inhibitor, LASV entry inh)
COc1cc(C(C[N+](=O)[O-])c2c(C)cc3ccccn23)ccc1O (stereo not given)	HCMV inh -64.4, FMDV inh 22.4µM, HCV inhibitor inconclusive (no result: LASV entry inh)
